# Results filed as inconclusive are left out. Activity calls are given as the source filed them. How the source made its calls: active means hit-call score of the fitted dose curve at least 0.9, where 1 is the maximum; inconclusive means response in the unintended direction; inactive means score below 0.9.
# How the values were obtained:
# [1] = molecular target: human Dopamine Receptor D4.4 (DRD4.4), DRD4 (gene 1815) (UniProt P21917); experiment: NVS_GPCR_hDRD4.4: NovaScreen (NVS) G Protein-Coupled Receptor Assay for human Dopamine Receptor D4.4 (DRD4.4) (AID 2283264)
# How it was run: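 Radioligand displacement on human DRD4.4 from CHO-derived membranes, 1 hour incubation, bound counts read by filtration and scintillation. Primary screen in duplicate at 25 uM; actives followed up in concentration series.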
# [2] = molecular target: human Dopamine Receptor D2 (DRD2), DRD2 (gene 1813) (UniProt P14416); experiment: NVS_GPCR_hDRD2s: NovaScreen (NVS) G Protein-Coupled Receptor Assay for human Dopamine Receptor D2 (DRD2) (AID 2283266)
# How it was run: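 Radioligand displacement used human DRD2 membranes extracted from CHO cells and was read by filter-based scintillation counting after 1.5 hours. Primary screening was in duplicate at 25 uM. Loss of signal versus DMSO was fitted, with concentration series in follow-up.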
# [3] = molecular target: human Endothelin Receptor Type A (ETA), EDNRA (gene 1909) (UniProt P25101); experiment: NVS_GPCR_hETA: NovaScreen (NVS) G Protein-Coupled Receptor Assay for human Endothelin Receptor Type A (ETA) (AID 2283265)
# How it was run: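 Cell-free radioligand displacement using SH-SY5Y-derived protein, 3 h incubation, filter-based scintillation counting. Primary screen in duplicate at 25 uM; actives then run in concentration-response up to 50 uM; loss of binding fitted versus DMSO.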
# [4] = molecular target: Muscarinic acetylcholine receptor M1 (Homo sapiens) (UniProt P11229); experiment: NVS_GPCR_hM1: NovaScreen (NVS) G Protein-Coupled Receptor Assay for human Muscarinic, M1 Receptor (AID 2283270)
# Experimental: (§1) NVS_GPCR_hM1 is a biochemical, single-readout assay that uses extracted gene-proteins from CHO in a cell-free assay. Measurements were taken 1 hour after chemical dosing in a 96-well plate.NVS_GPCR_hM1 is one of one assay component(s) measured or calculated from the NVS_GPCR_hM1 assay. It is designed to make measurements of radioligand binding, a form of binding reporter, as detected with scintillation counting signals by Filter-based radiodetection technology.Data from the assay component NVS_GPCR_hM1 was analyzed into 1 assay endpoint. This assay endpoint, NVS_GPCR_hM1, was analyzed in the positive analysis fitting direction relative to DMSO as the negative control and baseline of activity. […] Furthermore, this assay endpoint can be referred to as a primary readout, because the performed assay has only produced 1 assay endpoint. […]
# (§2) Binding assays used specific radioligands (tritiated, iodinated) with non-radioactive competitive displacement ligands in agonist or antagonist protocols (as indicated) and various reference compounds and inhibitors to titrate specific binding to receptors and transporters. Most enzyme assays (CYPs, kinases, phosphatases, proteases, HDACs) used recombinant protein and specific substrates (fluorescence mostly, some colorimetric and radioactive) and inhibitors, followed by a biochemical separation of substrate and product. […]
# [5] = molecular target: Muscarinic acetylcholine receptor M3 (Homo sapiens) (UniProt P20309); experiment: NVS_GPCR_hM3: NovaScreen (NVS) G Protein-Coupled Receptor Assay for human Muscarinic, M3 Receptor (AID 2283272)
# Experimental: as §1, with “NVS_GPCR_hM3” for “NVS_GPCR_hM1”, “plate.NVS_GPCR_hM3” for “plate.NVS_GPCR_hM1”, “NVS_GPCR_hM3,” for “NVS_GPCR_hM1,”
# as §2
# [6] = molecular target: human Endothelin Receptor Type B (ETB), EDNRB (gene 1910) (UniProt P24530); experiment: NVS_GPCR_hETB: NovaScreen (NVS) G Protein-Coupled Receptor Assay for human Endothelin Receptor Type B (ETB) (AID 2283267)
# How it was run: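 Human astrocytoma cell membranes; radioligand competitive binding read by filter scintillation counting 4 hours after dosing. Single-concentration duplicate screen at 25 uM, then singleton concentration-response up to 50 uM; loss of signal versus DMSO.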
# Chain of Muscarinic acetylcholine receptor M3 (Homo sapiens) (P20309 whole entry, looked up): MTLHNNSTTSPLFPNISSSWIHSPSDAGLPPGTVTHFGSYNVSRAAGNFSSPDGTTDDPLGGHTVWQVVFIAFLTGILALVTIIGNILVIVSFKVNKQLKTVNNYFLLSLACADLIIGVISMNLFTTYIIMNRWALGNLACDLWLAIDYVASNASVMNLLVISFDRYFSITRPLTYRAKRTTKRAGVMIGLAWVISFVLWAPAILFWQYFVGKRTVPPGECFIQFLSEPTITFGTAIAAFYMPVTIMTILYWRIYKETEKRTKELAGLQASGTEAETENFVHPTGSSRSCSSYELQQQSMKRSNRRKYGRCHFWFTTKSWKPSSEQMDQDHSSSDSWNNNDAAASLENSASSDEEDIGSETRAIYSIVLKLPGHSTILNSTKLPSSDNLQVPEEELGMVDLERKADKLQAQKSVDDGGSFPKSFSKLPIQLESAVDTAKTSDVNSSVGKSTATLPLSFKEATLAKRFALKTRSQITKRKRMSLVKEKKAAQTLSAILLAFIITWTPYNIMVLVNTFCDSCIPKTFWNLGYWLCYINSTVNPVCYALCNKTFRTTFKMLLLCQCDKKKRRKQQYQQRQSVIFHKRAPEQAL
# Chain of human Dopamine Receptor D2 (DRD2), DRD2 (gene 1813) (P14416 whole entry, looked up): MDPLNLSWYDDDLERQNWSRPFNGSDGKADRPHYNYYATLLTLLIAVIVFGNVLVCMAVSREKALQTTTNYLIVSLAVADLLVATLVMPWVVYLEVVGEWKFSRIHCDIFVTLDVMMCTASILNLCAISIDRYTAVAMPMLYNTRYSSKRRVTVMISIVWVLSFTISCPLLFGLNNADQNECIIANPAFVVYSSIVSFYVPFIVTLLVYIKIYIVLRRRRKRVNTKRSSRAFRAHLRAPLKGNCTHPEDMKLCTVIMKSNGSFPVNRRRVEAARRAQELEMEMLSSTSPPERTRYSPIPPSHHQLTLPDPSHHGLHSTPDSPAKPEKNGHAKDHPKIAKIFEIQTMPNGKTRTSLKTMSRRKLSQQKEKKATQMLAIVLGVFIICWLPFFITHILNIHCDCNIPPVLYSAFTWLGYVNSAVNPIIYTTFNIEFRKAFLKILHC
# Chain of human Endothelin Receptor Type B (ETB), EDNRB (gene 1910) (P24530 whole entry, looked up): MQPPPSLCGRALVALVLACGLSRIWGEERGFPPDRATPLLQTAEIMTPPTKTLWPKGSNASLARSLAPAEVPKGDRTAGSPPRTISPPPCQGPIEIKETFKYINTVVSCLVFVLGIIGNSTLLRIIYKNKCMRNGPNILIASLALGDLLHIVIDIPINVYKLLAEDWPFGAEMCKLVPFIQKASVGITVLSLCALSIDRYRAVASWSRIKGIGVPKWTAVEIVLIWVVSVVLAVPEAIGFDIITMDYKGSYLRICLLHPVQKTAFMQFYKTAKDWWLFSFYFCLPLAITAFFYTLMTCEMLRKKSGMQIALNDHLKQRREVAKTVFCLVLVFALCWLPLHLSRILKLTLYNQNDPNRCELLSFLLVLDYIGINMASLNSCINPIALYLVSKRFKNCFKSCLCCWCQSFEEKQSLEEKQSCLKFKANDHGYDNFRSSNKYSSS
# Chain of Muscarinic acetylcholine receptor M1 (Homo sapiens) (P11229 whole entry, looked up): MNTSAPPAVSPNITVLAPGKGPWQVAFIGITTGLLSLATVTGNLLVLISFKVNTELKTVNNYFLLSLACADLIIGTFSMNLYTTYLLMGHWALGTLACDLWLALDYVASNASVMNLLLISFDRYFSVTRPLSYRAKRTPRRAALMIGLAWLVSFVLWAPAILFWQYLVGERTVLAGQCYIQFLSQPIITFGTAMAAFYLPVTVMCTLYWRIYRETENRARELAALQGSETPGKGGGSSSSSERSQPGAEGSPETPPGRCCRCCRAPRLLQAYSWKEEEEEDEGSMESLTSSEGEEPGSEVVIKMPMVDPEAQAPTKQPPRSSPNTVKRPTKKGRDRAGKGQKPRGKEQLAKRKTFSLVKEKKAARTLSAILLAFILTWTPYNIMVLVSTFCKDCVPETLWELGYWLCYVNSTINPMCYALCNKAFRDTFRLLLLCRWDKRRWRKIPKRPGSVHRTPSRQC
# Chain of human Endothelin Receptor Type A (ETA), EDNRA (gene 1909) (P25101 whole entry, looked up): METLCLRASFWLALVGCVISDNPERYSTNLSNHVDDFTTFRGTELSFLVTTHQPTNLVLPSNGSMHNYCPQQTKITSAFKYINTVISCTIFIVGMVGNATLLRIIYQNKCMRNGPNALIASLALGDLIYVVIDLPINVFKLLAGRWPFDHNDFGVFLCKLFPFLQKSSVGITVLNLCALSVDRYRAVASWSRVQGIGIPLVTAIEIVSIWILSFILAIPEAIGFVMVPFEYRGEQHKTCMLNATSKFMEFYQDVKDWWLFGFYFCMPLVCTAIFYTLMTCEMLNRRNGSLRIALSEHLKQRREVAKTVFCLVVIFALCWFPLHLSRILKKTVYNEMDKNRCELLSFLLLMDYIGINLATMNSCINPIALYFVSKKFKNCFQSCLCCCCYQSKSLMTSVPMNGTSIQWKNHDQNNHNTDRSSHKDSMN
# Chain of human Dopamine Receptor D4.4 (DRD4.4), DRD4 (gene 1815) (P21917 whole entry, looked up): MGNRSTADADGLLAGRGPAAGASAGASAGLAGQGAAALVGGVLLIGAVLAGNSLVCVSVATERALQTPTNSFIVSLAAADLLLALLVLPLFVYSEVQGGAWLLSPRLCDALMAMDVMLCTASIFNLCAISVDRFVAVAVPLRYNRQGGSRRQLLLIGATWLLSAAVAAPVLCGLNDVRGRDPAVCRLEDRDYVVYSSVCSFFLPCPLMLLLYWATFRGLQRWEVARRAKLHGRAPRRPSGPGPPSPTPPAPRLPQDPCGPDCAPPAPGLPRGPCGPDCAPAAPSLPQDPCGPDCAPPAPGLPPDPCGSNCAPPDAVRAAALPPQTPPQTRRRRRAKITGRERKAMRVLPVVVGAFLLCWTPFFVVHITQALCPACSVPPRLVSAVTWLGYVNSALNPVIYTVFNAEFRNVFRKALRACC
structure (smiles),measurement,setting,value
Cc1ccc(-c2c(Cl)nc(C#N)n2S(=O)(=O)N(C)C)cc1,outcome,[1],inactive
same,outcome,[2],inactive
C=CCC1=C(C)C(OC(=O)C2C(C=C(C)C)C2(C)C)CC1=O (stereo not drawn),outcome,[3],inactive
COc1ccc(C(c2ccc(OC)cc2)C(Cl)(Cl)Cl)cc1,outcome,[2],inactive
same,outcome,[4],inactive
same,outcome,[5],inactive
CC1COC(Cn2cncn2)(c2ccc(Oc3ccc(Cl)cc3)cc2Cl)O1 (stereo not drawn),outcome,[6],inactive
CCCC1COC(Cn2cncn2)(c2ccc(Cl)cc2Cl)O1 (stereo not drawn),AC50,[5],4.96 µM (active)
